Many of the other results were omitted from the sample, so hits are more common in it than they were.
Pf Dd2 growth: blocks in vitro growth of P. falciparum Dd2. hit rate 4.3% among 120,000. Potency, µM (top dose mostly 28.9 µM), inactives show at the highest dose activity, negative = inhibition, usual class: inhibitors. P. falciparum Dd2 growth, SYBR Green, 72 h; active = well fitted inhibition curve with a large enough effect;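 also: plate controls were DMSO vehicle for no effect and reference drug for full effect; nearly all actives have a fitted effect of over 65% in size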
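Infected erythrocytes (Dd2, 0.3% parasitemia, 2.5% hematocrit final) are added to compound in RPMI-1640/Albumax II medium, grown 72 h at 37C in low oxygen, then lysed with saponin/Triton-X containing SYBR Green and read by fluorescence.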
Starred values were filed as active, the others as inactive; i = inactive; [ ] = dose if it differs, or a comment. Potency is read from the fitted curve at half-maximal effect.

SMILES | Pf Dd2 growth
COc1cc(C)cc(C(C(=O)O)N2CCN(c3cnccn3)CC2)c1OC (configuration not stated) | -3%
COCCOC1CCN(C(=O)Nc2ccccc2F)CC1 | 7%
COCCCNC(=O)C(NC(=O)c1cccc(C)c1)C1CCN(C(=O)c2ccccc2)CC1 (configuration not stated) | -18%
CNC(=O)CCn1ncc2cc(OCc3ccccc3-c3cnc(OC)nc3)ccc21 | i
CC1CCN(C(=O)c2cnn(-c3ccc(Cl)cc3)c2C2CCN(C(=O)OC(C)(C)C)CC2)CC1 | 1%
Oc1ccc(-c2nc(C3CC3)nc3c2CCN(Cc2ccccn2)CC3)cc1 | i
Cc1cnc(-c2ccccc2)n1C1CCCNC1 (configuration not stated) | 6.3µM*
COc1ccc(C(C)NC(=O)C2CCN(C(=O)c3ncn4c3COC(c3ccccc3)C4)CC2)cc1 (configuration not stated) | 7.9µM*
C=CCNC(=O)N1CCC(O)(c2csc(CN3CCN(c4ccccn4)CC3)n2)CC1 | 1%
Cc1nc([C@H]2CCN(Cc3ccc(C(F)(F)F)cc3)C[C@H]2NC(=O)C2CC2)n[nH]1 | -10%
COC(=O)c1c(NC(=O)COc2ccc(Cl)cc2C)sc2c1CCCCC2 | 19%
COc1ccc(-c2nc3n(n2)C(c2cccc(C)c2)C(C(N)=O)=C(C)N3)cc1OC (configuration not stated) | -10%
CCS(=O)(=O)Nc1ccc(C(=O)N2CC[C@](C)(O)[C@@H](O)C2)cc1 | -19%
c1cc2nc(C3CCNC3)[nH]c2cn1 (configuration not stated) | i
COc1ccc(Nc2cc3c(cn2)CN(Cc2ccncc2)CCN3)cn1 | -6%[44.1 µM]
CC(C)(C)c1ccc(-c2cc(C[C@H]3CNCC[C@H]3CC(=O)N3CCC(Cc4ccccc4)CC3)no2)cc1 | i
O=C(NCCN1CCCCC1)c1ccc(-c2nnc3ccc(NC(=O)C4CCC4)cn23)cc1 | 1.3µM*
O=C(CCC1CC1)N1CCC(c2cc(Cc3ccccc3)[nH]n2)CC1 | -21%
O=C1C(c2ccc(F)cc2)N(Cc2ccccc2Cl)C(=O)CN1C1CCCCC1 (configuration not stated) | -14%
Cc1ccc(-n2cc(CN3CCCCC3C(N)=O)c(-c3cccc(C)c3)n2)cc1 (configuration not stated) | 11µM*
COCCOc1cc(C)c2c(c1C)C[C@H](C(C)C(=O)N1CCSCC1)CC2 (some centres not stated) | 10µM*
Cc1ccc(OCC(=O)N2CCC(Cc3nc(-c4ccccc4)no3)CC2)cc1 | i
CC1=C(c2ccc(C)c(C)c2)S(=O)(=O)N=C1N1CCC(C(=O)Nc2ccc(Cl)cc2)CC1 | i
C[C@H](C(=O)N1CCCC1)C1CC[C@@]2(C)Cc3sc(CS(=O)(=O)C(C)(C)C)nc3[C@@H](C)[C@@H]2[C@H]1O (some centres not stated) | -20%
c1ccc(CC2=NOC3(CCN(Cc4ccccc4)C3)C2)cc1 (configuration not stated) | 4.5µM*
SMILES | Pf Dd2 growth
COc1ccc(CNC(=O)c2cc3c(s2)CCN(C(C)=O)C3)cc1 | i
CC(=O)Nc1ccc(Nc2nc3c(S(=O)(=O)c4cc(C)ccc4C)nnn3c3ccsc23)cc1 | -24%
O=C(Nc1ccccc1)N1Cc2[nH]cnc2C[C@H]1c1nc(-c2ccccc2)no1 | i
Cc1ccc(C(=O)N2CCCC3(CC(c4ccccn4)=NO3)C2)cc1 (configuration not stated) | 4%
O=C1COc2ccc(-c3ccncc3)nc2CN1Cc1ccccc1 | i
O[C@@H]1C[C@@H](c2nc(-c3ccc(F)cc3)no2)N(Cc2ccncc2)C1 | -13%[44.1 µM]
CSc1nccc(-c2ccccc2CO)n1 | -11%
COCCNC(=O)c1nc(-c2cccc(C(F)(F)F)c2)c2cnccn12 | 10µM*
CC(=O)Nc1ccc(CN2CCC[C@H]2c2nc(-c3ccc(N4CCC(C(N)=O)CC4)nc3)no2)cc1 | i
O=C(Nc1ccc([C@@H](O)[C@H]2COCC(=O)N2Cc2ccccc2F)cc1)c1ccc(F)cc1 | i
O=C(Cc1ccccc1)NCC1CCCCC(=O)N1 (configuration not stated) | -7%
COc1ccc(F)cc1C(=O)N1CC[C@@H]2[C@@H](CCC(=O)N2CCN)C1 | -11%
Cc1cc(C)c(CNC(=O)c2cc(-c3ccccc3F)cc3c2OCCN3C)c(=O)[nH]1 | 6.3µM*
CCCCNC(=O)CN1C(=O)CSc2ccc(S(=O)(=O)N3CCC(C)CC3)cc21 | 0%
CCC1(C(=O)NC2CCCCCC2)CCCCC(=O)N1 (configuration not stated) | 6%
Fc1ccccc1-c1cc2c(cn1)CN(Cc1ccncc1)CCN2 | i
Cc1ccc(-n2ncc(C(=O)NCCCN3CCc4ccccc4C3)c2C2CCN(C(=O)OC(C)(C)C)CC2)c(C)c1 | 7.1µM*
Cc1cc(C(=O)N2c3ccccc3CC2c2nnc(C(C)C)o2)nn1C (configuration not stated) | i
COC(=O)c1c(NC(=O)c2ccc(S(=O)(=O)N3CCC(C)CC3)cc2)sc2c1CCN(C)C2 | i
C[C@]1(O)CCN(C(=O)c2ccc(N3CCOCC3)cc2)C[C@@H]1O | -7%

Bioassay records as filed in PubChem BioAssay.
